Compound activity: PubChem BioAssay, National Center for Advancing Translational Sciences (NCATS)
HCMV antiviral: human cytomegalovirus inhibition; HFF cells, HCMV-luciferase reporter, 72 h; stronger effect = lower value; activity change, negative = inhibition, % at 57.5 µM; 410,000 compounds, 4.5% hits; AID 1259415; in the data active means activity change below about -60%; inconclusive means no clear call, values can overlap the other calls; inactive means above about -39%
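Compounds were evaluated in HFFs infected with an HCMV luciferase reporter virus (MOI 1 PFU/cell). Luciferase in lysates collected 72 h post infection served as the replication measure.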
HCV inh: inhibitors of hepatitis C virus infection | Huh7.5.1 HCVcc-Cre infection, luciferase reporter, 44 h | Potency, µM (series often up to 41.8 µM), inactives show at the top dose activity change, negative = inhibition, most hits filed as inhibitors | 340,000 compounds, 3.4% hits | AID 651820; active means well fitted inhibition curve with a large enough effect; inconclusive means small, poorly fitted or top-dose-only effect, or another doubt; inactive means no such curve, though single readings can be large or run the other way; further: potency means the concentration at half of the fitted maximal effect
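Compounds are dispensed onto cells plated 4 h earlier at 1,000 per well, with HCVcc-Cre virus (about 0.5 moi) added next. Following 44 h of culture, luminescent signal is measured for 15 sec after 15 min with substrate at room temperature.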
FMDV antiviral: foot and mouth disease virus antiviral activity; FMDV antiviral cell-based qHTS; Potency, µM (titrated, usually from 57.9 µM), for the others: top-dose activity change, negative = inhibition, usual class: inhibitors; 410,000 compounds, 1.2% hits; calls by dose curve; tested in HEK293T cells; further: read-out not given here; potency means the concentration at half of the fitted maximal effect; nearly all actives have a fitted effect of over 45% in size
LASV entry inh: inhibitors of Lassa virus binding or cell entry; Lassa virus pseudotype entry inhibition, cell reporter; Potency, µM (highest dose often 37.9 µM), inactives show top-dose activity change, negative = inhibition, usual class: inhibitors; 300,000 compounds, 1.2% hits; AID 540256; calls by dose curve; tested in HEK293 cells; further: potency means the concentration at half of the fitted maximal effect; nearly all actives have a fitted effect of over 50% in size
Marburg entry inh: Marburg virus entry inhibition | 300,000 compounds, 1.8% hits | Marburg virus pseudotyped entry inhibition, cell reporter | Potency, µM (doses to about 37.8 µM), inactives show at the highest dose activity change, negative = inhibition, most hits filed as inhibitors | AID 540276; calls by dose curve; tested in HEK293 cells; further: potency means the concentration at half of the fitted maximal effect
The depositor's hits bear a star; [ ] = another dose, or the depositor's remark. The list is not random: actives were taken first. Their share in the collection is about 7.9%. On the % scale 0 is the no-effect control and ±100 the full control effect.

`COc1ccccc1CCn1cnc(-c2ccc(OC)c(OC)c2)c1C(C)C` gave HCMV antiviral -109* and FMDV antiviral inconclusive.
Screening CCC(C)[C@H]1CNC(=S)N1CCC12CC3CC(CC(C3)C1)C2 (stereo partly drawn) returned HCMV antiviral -79*, HCV inh 15% and FMDV antiviral 13%.
`O=C(Nc1ccc2c(c1)oc1ccccc12)c1ccc(Br)o1` gave HCMV antiviral 10, HCV inh 18µM*, FMDV antiviral 26%, LASV entry inh inconclusive and Marburg entry inh 1%.
Screening Cc1cc(C)cc(NC(=O)Cn2cc(S(=O)(=O)NC(C)(C)C)c(S(=O)(=O)NC(C)(C)C)c2)c1 returned HCMV antiviral inconclusive, FMDV antiviral -6% and LASV entry inh 6%[46.1 µM].
`CCOC(=O)COc1ccc2ccccc2c1/C=C/[N+](=O)[O-]` gave HCMV antiviral -99*, HCV inh inconclusive, FMDV antiviral 13µM*, LASV entry inh inconclusive and Marburg entry inh 4.5µM*.
For Cc1nc(N2CCN(c3ccccn3)CC2)c2c(C)c(C(=O)Nc3ccc(F)cc3Cl)sc2n1 the results were HCMV antiviral inconclusive, HCV inh inconclusive and FMDV antiviral 11µM*.
For CCCSc1nsc(NC(=O)Nc2ccc(F)cc2F)n1 the results were HCMV antiviral -101*, HCV inh 10µM* and FMDV antiviral 7%.
For Cn1c(-c2ccccc2)cccc1=O the results were HCMV antiviral 33, HCV inh 8%, FMDV antiviral 11%, LASV entry inh -1% and Marburg entry inh 10%.
Screening CCCCCN(C(=O)CN1CCC(Cc2ccccc2)CC1)c1c(N)n(CCCC)c(=O)[nH]c1=O returned HCMV antiviral 46, HCV inh inconclusive, FMDV antiviral -16%, LASV entry inh inconclusive and Marburg entry inh 10µM*.
S=c1[nH]nc(-c2cc3c(s2)-c2ccccc2CC3)o1 was read as HCMV antiviral 166, HCV inh 9%, FMDV antiviral 3%, LASV entry inh 4% and Marburg entry inh 19%.
`O=c1[nH]c2ccc(NCc3ccccc3OCc3ccc(Cl)cc3)cc2[nH]1` gave HCMV antiviral -73*, HCV inh inconclusive and FMDV antiviral inconclusive.
`COC(=O)c1cccc(Oc2cccc(Cl)n2)c1` gave HCMV antiviral -9, HCV inh -2% and FMDV antiviral 17%.
`COc1cccc(CNC(=O)c2c(OC)cc(=O)n3c2CCN(C(=O)c2ccc(C)cc2C)CC3)c1` gave FMDV antiviral 2%.
For COc1ccc(C2c3c(-c4ccccc4O)n[nH]c3C(=O)N2CCc2ccccc2)cc1 (stereo not drawn) the results were HCMV antiviral -67*, FMDV antiviral -25%, LASV entry inh inconclusive and Marburg entry inh inconclusive.
Screening CC1=NOC(=O)/C1=C/c1ccc(O)c(Br)c1 returned HCMV antiviral 22, HCV inh 24%, FMDV antiviral 25µM*, LASV entry inh 3%[46.1 µM] and Marburg entry inh 11%[46.1 µM].
O=C(Nc1ccc2nc(SCC(=O)N3CCc4ccccc43)sc2c1)c1ccccc1 was read as HCMV antiviral 41, FMDV antiviral 9%, LASV entry inh 6%[46.1 µM] and Marburg entry inh -9%[46.1 µM].
O=C(c1cccc(Cl)c1)N1c2ncnn2C2(CCCCC2)[C@@H]2CCCC[C@@H]21 was read as HCMV antiviral -2, FMDV antiviral inconclusive, LASV entry inh 0%[46.1 µM] and Marburg entry inh inconclusive.
CCCCc1nc(SCC(=O)N2CCCC2)c2c(=O)n(C)c(=O)n(C)c2n1 was read as HCV inh -17% and FMDV antiviral -24%.
For O=C(CN1CCN(c2ccc(F)cc2)CC1)N1N=CCC1c1ccccc1 (stereo not drawn) the results were HCMV antiviral -13, HCV inh 11µM*, LASV entry inh 1% and Marburg entry inh -9%.
CCOc1ccccc1N1CCN(Cc2cccc(OC)c2O)CC1 was read as HCMV antiviral -14, HCV inh inconclusive, FMDV antiviral inconclusive, LASV entry inh -6% and Marburg entry inh inconclusive.
For COCCCN1C(=O)C(CC(=O)NCCN2CCOCC2)CC(C(=O)N2CCOCC2)=C1C (stereo not drawn) the results were HCMV antiviral 18 and FMDV antiviral 0%.
For Cc1nc2ncnn2c(N2CCCC(C(=O)Nc3ccc4c(c3)CCC4)C2)c1C (stereo not drawn) the results were HCMV antiviral -101*, HCV inh 10µM*, FMDV antiviral 25µM*, LASV entry inh inconclusive and Marburg entry inh inconclusive.
COc1ccc(NC(=O)CCc2c(C)nc3c(c2C)c(=O)n(C)c(=O)n3C)c(OC)c1 was read as HCMV antiviral -76*, FMDV antiviral inconclusive, LASV entry inh -17%[46.1 µM] and Marburg entry inh 1%[46.1 µM].
For O=c1nc(N/N=C/c2c[nH]c3ccccc23)cn[nH]1 the results were HCMV antiviral 0, HCV inh 3%, FMDV antiviral 8%, LASV entry inh inconclusive and Marburg entry inh 8.9µM*.
Screening CCN1/C(=C/C=C/c2oc3ccc(-c4ccccc4)cc3[n+]2CC)Oc2ccc(-c3ccccc3)cc21 returned HCMV antiviral -97*, HCV inh 0.89µM*, FMDV antiviral 8.9µM*, LASV entry inh 4.5µM* and Marburg entry inh 2.5µM*.
`COc1ccc(C(=O)CC(=O)c2ccccc2O)cc1` gave HCMV antiviral 47, HCV inh inconclusive, FMDV antiviral 10%, LASV entry inh inconclusive and Marburg entry inh inconclusive.
`O=S(=O)(c1ccccc1F)N1CCN(CCc2ccccc2)CC1` gave HCMV antiviral -72*, HCV inh inconclusive, FMDV antiviral inconclusive, LASV entry inh -13% and Marburg entry inh inconclusive.
Screening COc1ccc(OC)c(S(=O)(=O)N2CCC(C(=O)Nc3cccc(C(F)(F)F)c3)CC2)c1 returned HCMV antiviral inconclusive, HCV inh inconclusive, FMDV antiviral 25µM*, LASV entry inh -30% and Marburg entry inh inconclusive.
`Cc1ccc(NC(=O)C2CCN(S(=O)(=O)c3cc([N+](=O)[O-])ccc3Cl)CC2)nc1` gave HCMV antiviral -30, HCV inh 5µM* and FMDV antiviral inconclusive.
For O=C(CSc1ccccn1)Nc1ccc(NC(=O)CSc2ccccn2)cc1 the results were HCMV antiviral inconclusive, HCV inh 0% and FMDV antiviral -13%.
For CCC(C(=O)Nc1ccc(C(=O)OC)cc1)n1c(=O)c(-c2ccccc2NC(C)=O)nc2ccccc21 (stereo not drawn) the results were HCMV antiviral -35, FMDV antiviral -12%, LASV entry inh 0%[46.1 µM] and Marburg entry inh -2%[46.1 µM].
`COc1ccc(S(=O)(=O)N(CC(=O)N2CCc3ccccc3C2)c2ccc(C)cc2)cc1` gave HCMV antiviral -1, FMDV antiviral 33%, LASV entry inh 6.3µM* and Marburg entry inh -21%[46.1 µM].
`Cc1ccc(S(=O)(=O)N(C)C)cc1NC(=O)CCc1ccccc1` gave HCMV antiviral 3, HCV inh -1% and FMDV antiviral -10%.
O=C(NCCCN1CCN(c2ccccc2F)CC1)c1ccc2nc(Cc3ccccc3)oc2c1 was read as HCMV antiviral -3, FMDV antiviral inconclusive and LASV entry inh -20%[46.1 µM].
